From PubChem BioAssay AID1159580 (chemical genetic matrix, 2015)
Out of some 5,500 compounds screened, about 2,000 (36%) were called active. About 18% were inconclusive and are not listed. No stated cut-off is given here; in the data, active means normalized growth mostly below about 0.91 (no sharp cut-off); inconclusive means no clear call, values can overlap the other calls; inactive means mostly above about 0.92. The list shows a part of the results.

Assay: chemical genetic growth profiling, strain panel (AID 1159580);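 further: tested at 20 µM; growth read once vehicle control cultures reached saturation at 30 °C; 1 = growth at the plate median or of vehicle wells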
Details: growth OD

Measured: normalized growth

O=c1cc(-c2ccccc2)oc2cc(O)c(O)c(O)c12
active: S. cerevisiae deletion strains, locus YKL068W, stronger effect = lower value 0.855 | S. cerevisiae deletion strains, locus YKL085W, strain MDH1 (second series), stronger effect = lower value 0.84 | S. cerevisiae deletion strains, locus YKL085W, strain MDH1, stronger effect = lower value 0.84 | S. cerevisiae deletion strains, locus YKL160W, strain elf1, stronger effect = lower value 0.701 | S. cerevisiae deletion strains, locus YKL190W, strain CNB1, stronger effect = lower value 0.429 | S. cerevisiae deletion strains, locus YKR001C, strain vps1, stronger effect = lower value 0.376 | S. cerevisiae deletion strains, locus YKR026C, strain gcn3, stronger effect = lower value 0.572 | S. cerevisiae deletion strains, locus YKR091W, strain srl3, stronger effect = lower value 0.763 | S. cerevisiae deletion strains, locus YLL001W, strain dnm1, stronger effect = lower value 0.482 | S. cerevisiae deletion strains, locus YLL026W, stronger effect = lower value 0.57 | S. cerevisiae deletion strains, locus YLL041C, strain sdh2, stronger effect = lower value 0.649 | S. cerevisiae deletion strains, locus YLR027C, strain aat2, stronger effect = lower value 0.575 | S. cerevisiae deletion strains, locus YLR039C, strain RIC1, stronger effect = lower value 0.154 | S. cerevisiae deletion strains, locus YLR058C, strain SHM2, stronger effect = lower value 0.0829 | S. cerevisiae deletion strains, locus YLR102C, strain apc9, stronger effect = lower value 0.857 | S. cerevisiae deletion strains, locus YLR113W, strain HOG1, stronger effect = lower value 0.575 | S. cerevisiae deletion strains, locus YLR221C, strain rsa3, stronger effect = lower value 0.521 | S. cerevisiae deletion strains, locus YLR258W, strain gsy2, stronger effect = lower value 0.576 | S. cerevisiae deletion strains, locus YLR262C, strain YPT6 (second series), stronger effect = lower value 0.303 | S. cerevisiae deletion strains, locus YLR262C, strain YPT6, stronger effect = lower value 0.375 | S. cerevisiae deletion strains, locus YLR268W, strain sec22, stronger effect = lower value 0.176 | S. cerevisiae deletion strains, locus YLR320W, strain mms22, stronger effect = lower value 0.418 | S. cerevisiae deletion strains, locus YLR330W, strain CHS5, stronger effect = lower value 0.543 | S. cerevisiae deletion strains, locus YLR342W, strain FKS1 (second series), stronger effect = lower value 0.345 | S. cerevisiae deletion strains, locus YLR342W, strain FKS1, stronger effect = lower value 0.364 | S. cerevisiae deletion strains, locus YLR357W, strain rsc2, stronger effect = lower value 0.474 | S. cerevisiae deletion strains, locus YLR370C, strain arc18, stronger effect = lower value 0.427 | S. cerevisiae deletion strains, locus YLR371W, strain rom2, stronger effect = lower value 0.588 | S. cerevisiae deletion strains, locus YLR384C, strain iki3, stronger effect = lower value 0.327 | S. cerevisiae deletion strains, locus YLR418C, strain cdc73, stronger effect = lower value 0.303 | S. cerevisiae deletion strains, locus YML016C, strain PPZ1, stronger effect = lower value 0.399 | S. cerevisiae deletion strains, locus YML032C, strain rad52, stronger effect = lower value 0.165 | S. cerevisiae deletion strains, locus YML120C, strain ndi1, stronger effect = lower value 0.14 | S. cerevisiae deletion strains, locus YML124C, strain tub3, stronger effect = lower value 0.424 | S. cerevisiae deletion strains, locus YMR058W, strain fet3, stronger effect = lower value 0.223 | S. cerevisiae deletion strains, locus YMR078C, strain ctf18, stronger effect = lower value 0.547 | S. cerevisiae deletion strains, locus YMR125W, strain sto1, stronger effect = lower value 0.802 | S. cerevisiae deletion strains, locus YMR129W, stronger effect = lower value 0.568 | S. cerevisiae deletion strains, locus YMR205C, strain PFK2, stronger effect = lower value 0.294 | S. cerevisiae deletion strains, locus YMR223W, strain ubp8, stronger effect = lower value 0.464 | S. cerevisiae deletion strains, locus YMR231W, strain pep5, stronger effect = lower value 0.398 | S. cerevisiae deletion strains, locus YMR263W, strain SAP30, stronger effect = lower value 0.207 | S. cerevisiae deletion strains, locus YMR307W, strain GAS1, stronger effect = lower value 0.456 | S. cerevisiae deletion strains, locus YNL067W, strain RPL9B, stronger effect = lower value 0.401 | S. cerevisiae deletion strains, locus YNL071W, strain lat1, stronger effect = lower value 0.675 | S. cerevisiae deletion strains, locus YNL128W, strain TEP1, stronger effect = lower value 0.387 | S. cerevisiae deletion strains, locus YNL153C, strain GIM3, stronger effect = lower value 0.215 | S. cerevisiae deletion strains, locus YNL183C, strain NPR1, stronger effect = lower value 0.634 | S. cerevisiae deletion strains, locus YNL209W, strain ssb2, stronger effect = lower value 0.185 | S. cerevisiae deletion strains, locus YNL233W, strain BNI4, stronger effect = lower value 0.502 | S. cerevisiae deletion strains, locus YNL248C, strain rpa49, stronger effect = lower value 0.633 | S. cerevisiae deletion strains, locus YNL250W, strain rad50, stronger effect = lower value 0.76 | S. cerevisiae deletion strains, locus YNL271C, strain bni1, stronger effect = lower value 0.774 | S. cerevisiae deletion strains, locus YNL298W, strain CLA4, stronger effect = lower value 0.756 | S. cerevisiae deletion strains, locus YNL307C, strain MCK1, stronger effect = lower value 0.517 | S. cerevisiae deletion strains, locus YNL322C, strain KRE1 (second series), stronger effect = lower value 0.187 | S. cerevisiae deletion strains, locus YNL322C, strain KRE1, stronger effect = lower value 0.241 | S. cerevisiae deletion strains, locus YNR049C, strain mso1, stronger effect = lower value 0.714 | S. cerevisiae deletion strains, locus YNR052C, strain pop2, stronger effect = lower value 0.122 | S. cerevisiae deletion strains, locus YOL006C, strain TOP1, stronger effect = lower value 0.136 | S. cerevisiae deletion strains, locus YOL147C, strain pex11, stronger effect = lower value 0.187 | S. cerevisiae deletion strains, locus YOR001W, strain rrp6, stronger effect = lower value 0.325 | S. cerevisiae deletion strains, locus YOR061W, strain CKA2, stronger effect = lower value 0.545 | S. cerevisiae deletion strains, locus YOR069W, strain VPS5, stronger effect = lower value 0.617 | S. cerevisiae deletion strains, locus YOR070C, strain gyp1, stronger effect = lower value 0.782 | S. cerevisiae deletion strains, locus YOR080W, strain dia2, stronger effect = lower value 0.105 | S. cerevisiae deletion strains, locus YOR083W, strain WHI5, stronger effect = lower value 0.618 | S. cerevisiae deletion strains, locus YOR106W, strain vam3, stronger effect = lower value 0.221 | S. cerevisiae deletion strains, locus YOR136W, strain idh2, stronger effect = lower value 0.557 | S. cerevisiae deletion strains, locus YOR144C, strain elg1, stronger effect = lower value 0.202 | S. cerevisiae deletion strains, locus YOR184W, strain ser1, stronger effect = lower value 0.314 | S. cerevisiae deletion strains, locus YOR231W, strain MKK1, stronger effect = lower value 0.68 | S. cerevisiae deletion strains, locus YOR265W, strain rbl2, stronger effect = lower value 0.507 | S. cerevisiae deletion strains, locus YOR270C, strain vph1, stronger effect = lower value 0.169 | S. cerevisiae deletion strains, locus YOR290C, strain snf2, stronger effect = lower value 0.0825 | S. cerevisiae deletion strains, locus YOR316C, strain cot1, stronger effect = lower value 0.738 | S. cerevisiae deletion strains, locus YPL051W, strain arl3, stronger effect = lower value 0.328 | S. cerevisiae deletion strains, locus YPL055C, strain LGE1, stronger effect = lower value 0.443 | S. cerevisiae deletion strains, locus YPL078C, strain atp4, stronger effect = lower value 0.144 | S. cerevisiae deletion strains, locus YPL106C, strain sse1, stronger effect = lower value 0.582 | S. cerevisiae deletion strains, locus YPL240C, strain hsp82, stronger effect = lower value 0.671 | S. cerevisiae deletion strains, locus YPL241C, strain CIN2, stronger effect = lower value 0.57 | S. cerevisiae deletion strains, locus YPL256C, strain CLN2, stronger effect = lower value 0.693 | S. cerevisiae deletion strains, locus YPR119W, strain clb2, stronger effect = lower value 0.802 | S. cerevisiae deletion strains, locus YPR141C, strain kar3, stronger effect = lower value 0.849 | S. cerevisiae deletion strains, locus YPR163C, strain tif3, stronger effect = lower value 0.659 | S. cerevisiae deletion strains, locus YPR167C, strain met16, stronger effect = lower value 0.564 | S. cerevisiae deletion strains, strain wtn01, stronger effect = lower value 0.349 | S. cerevisiae strains, strain wild type, stronger effect = lower value 0.268
inactive: S. cerevisiae deletion strains, locus YKL009W, strain mrt4, stronger effect = lower value 0.97 | S. cerevisiae deletion strains, locus YOL012C, strain htz1 0.269
